Laboratory results as given in PubChem BioAssay (Tox21).
Results filed as inconclusive are left out. Where a call stands in place of a potency, no number is given. A number with no mark means an inactive call. Activity calls are given as the source filed them. Unless noted, calls follow the shape of the dose curve; as a rule, active = well fitted curve in the direction sought with a large enough effect in the repeat runs; inconclusive = weak or mixed curves; inactive = no such curve, though single readings can be large; an effect the other way counts as inactive or inconclusive.

How the values were obtained:
[1] = qHTS assay to identify small molecule antagonists of the retinoid-related orphan receptor gamma (ROR-gamma) signaling pathway - cell viability counter screen (AID 1159520); also: nearly all actives have a fitted effect of over 50% in size; also: potency is read from the fitted curve at half-maximal effect
Summary of the method: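 Tet-on ROR gamma CHO cells were given compounds for 2 hr, then doxycycline hyclate at 1 uM final, and incubated 16 hr at 37 C. Viability was measured as ATP content by CellTiter-Glo luminescence.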

[2] = qHTS assay to identify small molecule agonists of the AP-1 signaling pathway - cell viability counter screen (AID 1159525; calls by dose curve; also: nearly all actives have a fitted effect of over 55% in size; also: potency is read from the fitted curve at half-maximal effect)
Summary of the method: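 AP-1-bla ME-180 cells in Opti-MEM with 0.5% dialyzed FBS, compound exposure 5 h at 37 C in 15-point titration. Viability read in the same wells as ATP content by CellTiter-Glo luminescence, normalised to tetra-n-octylammonium bromide and DMSO controls.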

[3] = qHTS assay to identify small molecule agonists of the AP-1 signaling pathway (AID 1159526; calls by dose curve; also: potency is read from the fitted curve at half-maximal effect)
[4] = target: Retinoic acid receptor RXR-alpha (Homo sapiens) (UniProt P19793); experiment: qHTS assay to identify small molecule agonists of the RXR signaling pathway (AID 1159527; calls by dose curve; also: nearly all actives have a fitted effect of over 35% in size)
Summary of the method: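 Using 9-cis retinoic acid as the reference agonist, chemicals were tested in HEK 293T cells […] for 16 hr; substrate loading lasted 2 hr at room temperature.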

[5] = qHTS assay to identify small molecule agonists of the RXR signaling pathway - cell viability counter screen (AID 1159529); also: nearly all actives have a fitted effect of over 50% in size; also: potency is read from the fitted curve at half-maximal effect; as to activity change, negative = cytotoxicity: series mostly up to about 77 µM
Summary of the method: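 Compounds dissolved in DMSO were pinned onto HEK 293T cells carrying a beta-lactamase reporter under RXR-alpha control and incubated 16 hr. Cytotoxicity was then quantified by CellTiter-Glo luminescence.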

[6] = qHTS assay to identify small molecule antagonists of the retinoid acid receptor (RAR) signaling pathway - cell viability counter screen (AID 1159551); also: nearly all actives have a fitted effect of over 35% in size; also: potency is read from the fitted curve at half-maximal effect
Summary of the method: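 C3RL4 cells were seeded overnight at 37 C, then treated with compounds plus 1 uM (final) retinol for 6 h at 37 C. Viability was read as ATP by CellTiter-Glo luminescence after 30 min at room temperature.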

[7] = qHTS assay to identify small molecule antagonists of the retinoic acid receptor (RAR) signaling pathway (AID 1159552; also: nearly all actives have a fitted effect of over 50% in size; also: potency is read from the fitted curve at half-maximal effect)
Summary of the method: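 Test chemicals and DMSO controls were pin-transferred onto C3RL4 cells a day after seeding; retinol (1 uM final) followed at once. Luminescent reporter output was quantified after 6 hr of co-incubation and 30 min with detection reagent.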

[8] = qHTS assay to identify small molecule agonists of the retinoic acid receptor (RAR) signaling pathway (AID 1159553); also: potency is read from the fitted curve at half-maximal effect
Summary of the method: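 C3RL4 cells carrying a RARE luciferase reporter were plated overnight at 37 C, then exposed to compounds in DMSO for 6 hr at 37 C and 5% CO2. Luminescence was read 30 min after luciferase reagent addition at room temperature.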

[9] = target: Nuclear receptor ROR-gamma (Homo sapiens) (UniProt P51449); experiment: qHTS assay to identify small molecule antagonists of the retinoid-related orphan receptor gamma (ROR-gamma) signaling pathway (AID 1159521; also: nearly all actives have a fitted effect of over 50% in size; also: potency is read from the fitted curve at half-maximal effect)
Summary of the method: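 Test compounds were applied to Tet-on RORγ CHO cells 2 h ahead of doxycycline hyclate (1 uM final). Luciferase reporter activity was quantified by luminescence after 16 h at 37 C and 5% CO2.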

[10] = qHTS assay to identify small molecule antagonists of the vitamin D receptor (VDR) signaling pathway - cell viability counter screen (AID 743225); also: nearly all actives have a fitted effect of over 50% in size
Summary of the method: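 Compounds were pinned onto VDR-bla HEK 293T cells together with 1-alpha,25-dihydroxyvitamin D3 at 3 nM final. After 16 h at 37C and 5% CO2 plus the reporter readout, cell viability was measured by CellTiter-Glo luminescence (30 min, room temperature).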

Retinoic acid receptor RXR-alpha (Homo sapiens), sequence (P19793 whole entry, looked up): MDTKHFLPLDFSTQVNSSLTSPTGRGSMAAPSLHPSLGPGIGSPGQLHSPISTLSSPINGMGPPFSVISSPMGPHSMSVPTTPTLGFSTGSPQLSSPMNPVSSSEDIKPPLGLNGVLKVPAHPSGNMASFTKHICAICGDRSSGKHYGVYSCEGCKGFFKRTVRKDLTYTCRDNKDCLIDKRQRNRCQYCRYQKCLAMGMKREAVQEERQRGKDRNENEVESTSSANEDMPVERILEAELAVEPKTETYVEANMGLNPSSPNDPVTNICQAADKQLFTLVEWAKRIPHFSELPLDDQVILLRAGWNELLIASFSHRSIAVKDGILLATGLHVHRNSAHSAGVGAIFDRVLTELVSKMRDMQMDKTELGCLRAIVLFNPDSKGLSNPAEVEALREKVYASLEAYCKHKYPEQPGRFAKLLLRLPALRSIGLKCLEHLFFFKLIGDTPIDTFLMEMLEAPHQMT

## CCC1(C)C(=O)N(Cl)C(=O)N1Cl (stereo not drawn)
[1]
  Potency: inactive
[2]
  Potency: inactive
[3]
  Potency: inactive
[4]
  Potency: inactive
[5]
  Potency: inactive
[6]
  Potency: inactive
[7]
  Potency: inactive

## O=C(Nc1ccc([N+](=O)[O-])cc1)Nc1ccc([N+](=O)[O-])cc1 (tested in a mixture with another compound)
[1]
  Potency: inactive
[3]
  Potency: inactive
[4]
  Potency: inactive
[5]
  Potency: 0.848 µM (active)
[6]
  Potency: inactive

## CC/C(=C(/c1ccc(O)cc1)c1ccc(OCCN(C)C)cc1)c1ccccc1
[1]
  Potency: 40.3 µM (active)
[2]
  Potency: 36.2 µM (active)
[5]
  Potency: 14.4 µM (active)
[6]
  Potency: 35.9 µM (active)
[7]
  Potency: 18 µM (active)

## COc1cc(C(C)C)ccc1C
[1]
  activity, negative = cytotoxicity: -0.985% [at 19 µM]
[2]
  viability change, negative = cytotoxic: 8.58% [at 15.8 µM]
[4]
  activation: -1.52% [at 15.8 µM]
[5]
  activity change, negative = cytotoxicity: 10.4% [at 15.8 µM]
[6]
  activity change, negative = cytotoxicity: -0.431% [at 19 µM]
[7]
  activity, negative = inhibition: 191% [at 19 µM]

## Cc1ccc2nc(-c3ccc(N)cc3)sc2c1S(=O)(=O)O
[1]
  Potency: inactive
[2]
  Potency: inactive
[3]
  Potency: 21.5 µM (active)
[5]
  Potency: inactive
[6]
  Potency: inactive
[7]
  Potency: inactive
[8]
  Potency: 0.426 µM (active)

## C1CCSC1
[1]
  Potency: inactive
[2]
  Potency: inactive
[3]
  Potency: inactive
[4]
  Potency: inactive
[5]
  Potency: inactive
[6]
  Potency: inactive
[7]
  Potency: inactive

## CCC(O)CO (stereo not drawn)
[1]
  Potency: inactive
[2]
  Potency: inactive
[3]
  Potency: inactive
[4]
  Potency: inactive
[5]
  Potency: inactive
[6]
  Potency: inactive

## Cn1c(=O)[nH]c2ncn(C)c2c1=O
[1]
  Potency: inactive
[2]
  Potency: inactive
[3]
  Potency: inactive
[4]
  Potency: inactive
[5]
  Potency: inactive
[6]
  Potency: inactive
[7]
  Potency: inactive

## Clc1nc(C(Cl)(Cl)Cl)c(Cl)c(Cl)c1Cl
[1]
  Potency: 30.6 µM (active)
[2]
  Potency: inactive
[5]
  Potency: 43.6 µM (active)

## CC1=CC[C@@H](C(C)(C)O)CC1
[1]
  Potency: inactive
[3]
  Potency: inactive
[4]
  Potency: inactive
[5]
  Potency: inactive
[6]
  Potency: inactive

## CCCCCCCCc1ccc(Nc2ccc(CCCCCCCC)cc2)cc1
[1]
  Potency: inactive
[2]
  Potency: inactive
[3]
  Potency: inactive
[4]
  Potency: inactive
[5]
  Potency: inactive
[6]
  Potency: inactive
[7]
  Potency: inactive

## CC1(C)[C@H]2CC[C@]1(C)C(=O)C2
[1]
  Potency: inactive
[2]
  Potency: inactive
[3]
  Potency: 19.5 µM (active)
[5]
  Potency: inactive
[6]
  Potency: inactive
[7]
  Potency: inactive

## COc1cc(/C=C/C(=O)CC(=O)/C=C/c2ccc(O)c(OC)c2)ccc1O
[1]
  Potency: 48.9 µM (active)
[9]
  Potency: 61.5 µM (active)
[7]
  Potency: inactive
[8]
  Potency: 9.75 µM (active)

## O=C(c1ccccc1)c1ccc(Cl)cc1
[1]
  Potency: inactive
[9]
  Potency: 68.6 µM (active)
[6]
  Potency: inactive
[7]
  Potency: inactive

## O=C(Cl)c1ccc(Cl)cc1Cl
[1]
  Potency: 61.1 µM (active)
[3]
  Potency: inactive
[4]
  Potency: inactive
[5]
  Potency: inactive
[6]
  Potency: inactive
[7]
  Potency: inactive

## CC(C)C(=O)C(C)C
[1]
  Potency: inactive
[2]
  Potency: inactive
[3]
  Potency: inactive
[5]
  Potency: inactive
[6]
  Potency: inactive
[7]
  Potency: inactive

## CN(C[C@@H](CC[N+]12CCC(C3CCCCC3)(CC1)CC2)c1ccc(Cl)c(Cl)c1)C(=O)c1cc(C(F)(F)F)cc(C(F)(F)F)c1
[1]
  Potency: 48.6 µM (active)
[2]
  Potency: 43.6 µM (active)
[5]
  Potency: 17.4 µM (active)
[6]
  Potency: 54.5 µM (active)

## Nc1ccc(Oc2cccc(Oc3ccc(N)cc3)c2)cc1
[1]
  Potency: inactive
[2]
  Potency: inactive
[3]
  Potency: inactive
[5]
  Potency: inactive
[6]
  Potency: inactive
[7]
  Potency: 24.3 µM (active)

## CC(C)c1ccc2sc3ccccc3c(=O)c2c1
[10]
  Potency: inactive
[1]
  Potency: inactive
[2]
  Potency: inactive
[3]
  Potency: inactive

## CCNc1nc(NC(C)(C)C)nc(OC)n1
[1]
  Potency: inactive
[2]
  Potency: inactive
[3]
  Potency: inactive
[4]
  Potency: inactive
[5]
  Potency: inactive
[6]
  Potency: inactive
[7]
  Potency: inactive

## CCOC(=O)[C@H](O)[C@@H](O)C(=O)OCC
[1]
  Potency: inactive
[2]
  Potency: inactive
[3]
  Potency: inactive
[4]
  Potency: inactive
[5]
  Potency: inactive
[6]
  Potency: inactive
[7]
  Potency: inactive

## Cc1ccc(C2OC[C@@H]3OC(c4ccc(C)cc4)O[C@H]([C@H](O)CO)[C@@H]3O2)cc1 (stereo partly drawn)
[1]
  Potency: inactive
[2]
  Potency: inactive
[3]
  Potency: inactive
[4]
  Potency: inactive
[5]
  Potency: inactive
[6]
  Potency: inactive
[7]
  Potency: inactive

## Nc1c(Br)cc([N+](=O)[O-])cc1Br
[1]
  Potency: inactive
[2]
  Potency: inactive
[3]
  Potency: inactive
[4]
  Potency: inactive
[5]
  Potency: inactive
[6]
  Potency: inactive
[7]
  Potency: inactive

## O=C(CCCCCCCCc1cccnc1)N1CCC(C=C(c2ccccc2)c2ccccc2)CC1
[1]
  Potency: 68.6 µM (active)
[2]
  Potency: inactive
[6]
  Potency: inactive
[7]
  Potency: inactive
[8]
  Potency: inactive

## CCCCCc1ccc(O)cc1
[9]
  Potency: inactive
[6]
  Potency: inactive
[7]
  Potency: inactive

## S=C1NC=NC2N=CNC12 (stereo not drawn)
[2]
  Potency: inactive
[3]
  Potency: inactive
[5]
  Potency: 6.92 µM (active)
[8]
  Potency: inactive

## CCN(CC)c1ccc2c(c1)Oc1cc(N(CC)CC)ccc1C21OC(=O)c2ccccc21
[9]
  Potency: inactive
[6]
  Potency: 11.9 µM (active)
[7]
  Potency: inactive

## CCCCCCCCCCCCN1CCCC1=O
[9]
  Potency: inactive
[4]
  Potency: inactive
[5]
  Potency: 54.9 µM (active)
[6]
  Potency: inactive
[7]
  Potency: inactive

## CCOc1ccc([N+](=O)[O-])cc1
[2]
  Potency: 49.7 µM (active)
[5]
  Potency: 49.7 µM (active)
[7]
  Potency: inactive

## CN(C/C=C/c1ccccc1)Cc1cccc2ccccc12
[1]
  Potency: inactive
[5]
  Potency: 13.4 µM (active)
[6]
  Potency: 26.6 µM (active)

## CC(Cc1ccc(O)c(O)c1)C(C)Cc1ccc(O)c(O)c1 (stereo not drawn)
[9]
  Potency: 6.86 µM (active)
[2]
  Potency: inactive
[4]
  Potency: inactive
[7]
  Potency: inactive
[8]
  Potency: inactive

## c1ccc(-c2nc3ccccc3[nH]2)cc1
[3]
  Potency: inactive
[4]
  Potency: inactive
[5]
  Potency: inactive
[7]
  Potency: inactive
